CHOP inhibitor – inhibitors of CHOP induction in ER stress response; CHO-K1 CHOP-promoter luciferase, tunicamycin-induced, 15-18 h; inhibition, % at 10 µM; hit rate 3.8% among 220,000;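 active = compounds that reduced the stress-induced luciferase reporter signal by more than about 70% of percent inhibition, limit read from the data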;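 note: 0% = tunicamycin plus vehicle and 100% = wells without tunicamycin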
WT yeast gro inh – growth inhibition of WT yeast, mitochondrial fusion screen; mitochondrial fusion phenotypic screen, WT strain; inhibition, % at 10 µM; hit rate 2.1% among 190,000; in the data active = inhibition above about 58%; tested in S. cerevisiae
L major viab – reduces viability of Leishmania major promastigotes; resazurin fluorescence viability; inhibition, % at 10 µM; hit rate 9% among 200,000; AID 1063; in the data active = inhibition above about 50%;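 note: promastigotes grown with compound for 44 hours at 28 °C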
RAM network inh – blocks the yeast RAM network. S. cerevisiae dse1pr::URA3 reporter, 5-FOA growth OD615, 2 d; analog-sensitive cbk1-as2 kinase mutant strain. inhibition, % at 50 µM. hit rate 1.8% among 190,000. AID 868;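 active = inhibition above a set limit, 3 SD over mean compound inhibition, cut at about 8.4% in these data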;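 note: 0% = DMSO-only wells with no growth and 100% = 10 µM 1-NA-PP1 full growth; inhibition rescues growth on 5-FOA so higher OD means more RAM inhibition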
* marks the source's active call; other numbers are inactive results; / = no result given. Shown are actives, neighbours in structure and some others; about 13% of the full set was active somewhere.

SMILES | CHOP inhibitor | WT yeast gro inh | L major viab | RAM network inh
C[n+]1ccccc1N1CCN(c2ccccc2Cl)CC1 | 14 | 12 | 48 | 1
CCCOc1ccccc1N/C(=N/c1nc(C)cc(C)n1)NC(=O)COc1ccc(OC)cc1 | 46 | 0 | 97* | 7
Nn1cc(-c2ccccc2)nc1SCC(=O)N1CCN(S(=O)(=O)c2ccc(Cl)cc2)CC1 | 9 | 18 | 0 | 9.8*
CCC(C)[C@H](NC(=O)Nc1ccccc1F)C(=O)O (some centres not stated) | 11 | / | / | /
COc1ccc(CN2CCN(c3ccccn3)CC2)cc1OCc1ccccc1 | 13 | 13 | 72* | 0
O=C(O)CC1S/C(=N/N=C/c2ccc(-c3ccccc3[N+](=O)[O-])o2)NC1=O (configuration not stated) | 26 | -31 | 100* | 4
CCOc1cc(/C=C2\CCCC(C(=O)C(F)(F)F)=C2O)ccc1O | 75* | 13 | 15 | 9.1*
Cc1ccc(S(=O)(=O)N(CC(=O)Nc2ccc(Cl)c([N+](=O)[O-])c2)C2CCCCC2)cc1 | 73* | 9 | 28 | 1
Cc1[nH]c2ccccc2c1/C=C(\C#N)C(=O)NCc1ccccc1 | 32 | -17 | -10 | 6
Cc1cc(=O)[nH]c(SCC(=O)NN(c2ccccc2)c2ccccc2)n1 | 1 | / | / | /
Cc1ccc(Cl)cc1N1CCN(C(=O)C2(S(=O)(=O)c3ccc(Cl)cc3)CC2)CC1 | 44 | -7 | 97* | 4
c1ccc(OCCN2C3=NCCN3c3ccccc32)cc1 | -3 | 10 | 101* | 1
COc1ccc(OC)c(C2C(C(=O)c3ccccc3)=C(C)Nc3nc4ccccc4n32)c1 (configuration not stated) | 19 | -7 | 79* | 3
O=[N+]([O-])c1ccc(/C=N/NC(=S)Nc2ccccc2F)o1 | -2 | 24 | 25 | 1
COc1cc(OC)cc(-c2nc3ccccc3c(=O)n2OC(=O)c2ccc(C)c(C)c2)c1 | 68 | 3 | 73* | 4
COc1ccc(C(=O)OCN2C(=O)c3ccccc3C2=O)cc1 | 2 | 5 | 1 | 0
O=c1c(C(c2ccccc2)c2c(O)nc3n(c2=O)CCS3)c(O)nc2n1CCS2 | -2 | -13 | 6 | 2
Cc1cc(-c2nn(-c3ccccc3F)cc2CN2CCN(c3ccccn3)CC2)c(C)s1 | 4 | 66* | 38 | 0
O=C1NC(=Nc2ccc3ccccc3c2)S/C1=C/c1ccco1 | 86* | 11 | -6 | 6
Cc1ccc(C2=N/C(=C\c3cccnc3)C(=O)O2)cc1 | 21 | 12 | 66* | 0
CC1(C)CC(=O)C2=C(C1)NC(Nc1nc3ccccc3o1)=NC21CCCCC1 | 21 | 2 | 59* | 6
Cc1cc(C)c(S(=O)(=O)c2ccccc2C)c(Oc2ccccc2)n1 | 11 | 6 | 18 | 6
CCOc1cc(C=C2C(=O)c3ccccc3C2=O)ccc1OCC(=O)Nc1ccc(C)cc1 | 6 | -9 | 1 | 1
O=C(COC(=O)c1cncc(Br)c1)Nc1nc(-c2ccc(F)cc2)cs1 | 14 | / | / | /
CS(=O)(=O)N(Cc1cc2ccccc2[nH]c1=O)C1CCCCC1 | 1 | 94* | -1 | 0
SMILES | CHOP inhibitor | WT yeast gro inh | L major viab | RAM network inh
COc1cccc(C2C(C(N)=O)=C(C)Nc3nc(-c4ccccc4Cl)nn32)c1 (configuration not stated) | 8 | 8 | -2 | -1
Cc1ccc(-c2ccc(SCC(=O)c3ccccc3)nn2)cc1 | 0 | 23 | -2 | 1
O=C(O)[C@H](Cc1ccccc1)NC(=O)C(c1ccccc1)(c1ccccc1)c1ccccc1 | 3 | 4 | -4 | 6
CC(C)(C)C(=O)Cn1ncc(Cl)c(Cl)c1=O | -68 | 2 | 34 | 4
CC1=C(C(=O)OCCc2ccccc2)C(c2ccsc2)NC(=O)N1C (configuration not stated) | 41 | 17 | -2 | 1
O=C(c1ccc(S(=O)(=O)N2CCCC2)cc1)N1CCC(CN2C(=O)c3cccc4cccc(c34)C2=O)CC1 | 44 | / | / | /
CC(C)C(C)NC(=O)COc1ccc(S(=O)(=O)N2CCOCC2)cc1Cl (configuration not stated) | 7 | 0 | -7 | 1
COC(=O)c1ccc(NC(=O)C(=O)N2CCN(C(=S)Nc3cccc(OC)c3)CC2)cc1 | 37 | 8 | 72* | 3
CCOC(=O)C1CCN(C(=O)c2ccccc2NS(=O)(=O)c2cc(C)ccc2C)CC1 | 17 | -2 | 1 | 1
CCCOc1ccc(C(=O)Nc2ccccc2[N+](=O)[O-])cc1 | / | / | -5 | /
S=C(Nc1ccccc1Cl)Nc1ccc(Cl)cc1Cl | 1 | -6 | 9 | 1
Cc1scc(C(=O)NNC(=S)NC(C)c2ccccc2)c1C (configuration not stated) | -43 | 4 | 15 | 1
COCCCN1C(=O)/C(=C/c2ccc(CNS(=O)(=O)c3ccccc3)o2)C(C(=O)OC)=C1C | 14 | 16 | -2 | -1
O=C(c1ccco1)N1CCN(C(c2ccc(Cl)cc2)c2nnnn2CC2CCCO2)CC1 (configuration not stated) | 31 | 12 | 63* | -2
c1ccc(CNc2nc(-c3cccs3)nc3ccccc23)nc1 | 0 | -4 | 78* | 0
CCN(CC)S(=O)(=O)c1ccc(O)c(C(=O)OCC(=O)N2c3ccccc3CC2C)c1 (configuration not stated) | 1 | / | / | /
CC(C)Sc1n[nH]c(=O)n1-c1ccccc1 | 3 | / | / | /
CCN(c1cccc(C)c1)S(=O)(=O)c1ccc2c(c1)CCN2C(C)=O | 32 | -31 | 94* | 4
C=CCNC(=S)NN=C1CCCCCCC1 | -42 | 60* | 7 | 1
c1ccc2c(c1)NC1(CCCC1)n1c-2nc2ccccc21 | 3 | 18 | 44 | 4
C[C@@H](C(=O)NCc1ccccc1)[C@H]1C[C@]1(C)[C@H](NC(=O)OCc1ccccc1)c1ccccc1 | 44 | 20 | 27 | 9.5*
CC(C)[C@H](NC(=O)OC(C)(C)C)c1nnc(SCC(=O)Nc2ccc(Br)cc2)o1 | 73* | 4 | -2 | 0
CC(C)Cc1nc(SCc2cccnc2)c2c(=O)n(C)c(=O)n(C)c2n1 | 18 | 32 | 96* | 1
COC1=C(Nc2ccc(O)cc2)C(=O)c2ccccc2C1=O | 39 | 22 | 53* | 5
CCOc1ncccc1C(=O)OCc1cc(=O)oc2c(C)c(C)ccc12 | 75* | 5 | -6 | 3
SMILES | CHOP inhibitor | WT yeast gro inh | L major viab | RAM network inh
O=C(NCC(c1cccnc1)N1CCN(c2ccccc2F)CC1)OCc1ccccc1 (configuration not stated) | 11 | 30 | 96* | 1
O=[N+]([O-])c1ccccc1N/N=C\c1ccccc1Cl | -1 | 20 | -6 | 1
Cc1ccc(NC(=S)NCC2CCCO2)cc1 (configuration not stated) | -17 | 0 | 0 | 1
COc1ccc(CCNC(=O)c2cc(-c3ccccn3)nc3c(Cl)cccc23)cc1OC | 17 | 9 | 10 | 0
C/C(=C\C(=O)c1ccc(Br)cc1)NCc1ccc(C)cc1 | 77* | 31 | -7 | 2
O=C(N/N=C/c1ccncc1)c1ccccc1OCc1ccc(Br)cc1 | 11 | 9 | 100* | 0
